Assay results: the supplement of paper PMC6555819

The sequences below were run on VDR:RXRa (NR concentration 270 nM, RXRa partner concentration 90 nM) (assay: PBM binding z-score (relative to random genomic background probes); higher = stronger binding; sequences stand for … in GC…GCGATTGACAGCGTAGAATGAAGG).
Procedure: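 Protein-binding microarray (Agilent 4x180K custom design, double-stranded 60-nt probes: 5' GC cap, 34-nt variable region, 24-nt constant primer region; full probe sequence given). Purified or IVT nuclear receptor:RXRα heterodimers (3:1 NR:RXRα, mostly 270:90 nM) or homodimers were incubated for 1 h in PBS with 2% milk and no ligand, then detected with Alexa488 antibodies. Fluorescence from o1-orientation probes (~5 replicates averaged) was converted to z-scores against 500 random hg19 background probes. Variable regions are seed direct-repeat (DR0–DR5) sites, all their single-nucleotide variants and half-site ablations.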

First: TCATATAGGTAAAAGGTGAAAGGCGGTGTGGTAA
Second: CCTACTGGGCCACGAAAGGTCACTGATTCAGTGA
The PBM binding z-score of the first is lower: 1.39 for the first, 3.77 for the second.

Compared with CAAACTAGGTCACCAGAAGGTCAAAGTCCGCATG, AGAATGACGTTAAGATCAGGGAAACAGAATACAT is lower in PBM binding z-score: 5.66 for the first, -0.215 for the second.

Going from TCTTGTAGATCAATACAGGTTAAGAAAGTGCGCT to GGAACGAGGGCATTCGAGTTGAGAGCATGGCGAT, the PBM binding z-score rises from 1.26 to 3.07.

Compared with TAAATGAGGTTATAAGATCAGGGAACGTTGCAAA, CAAACTAGGTCACAGAGGTCTAAGTCCGTGCGTA is higher in PBM binding z-score: 1.1 for the first, 4.9 for the second.

Going from ATCTCTATGTAAAAGTTCAGTGAATCCCGAGGAT to TAGCCTAGGTCATGGGCCAGGATACCACGCGAAC, the PBM binding z-score rises from 1.2 to 1.97.

Compared with GCTAACAGGCCATTTGGGTCACTCAATGACGGGC, CCAGACAAGTGAAAGGTAACTCAGTCTGGTACGC is lower in PBM binding z-score: 1.45 for the first, 0.274 for the second.

Going from TGTCAAGGTTCAAAGGTAACGTAAGTATCCACAC to GATACAGGGTCAGATAGAGGCCAGAGTATGGAAA, the PBM binding z-score falls from 4.59 to 3.49.

Compared with ATATGAAGGTTAAGGGTCATTCAGGTTGGTTCGC, TCATATAGGTAGAAGGTGAAAGTCGGTGTGGTAA is lower in PBM binding z-score: 6.02 for the first, 0.866 for the second.

Compared with TCTAGTTGGTGAAAGGTCACACACTCGAAATGCG, CCTAGTTGGTCAGGAGGTCACACACCGGATATGA is lower in PBM binding z-score: 4.89 for the first, 4.06 for the second.

Compared with TTACCAATGTGAAGGTCGTTGATCCCTCTGTAGA, TAGCCTAGGTCATTCGGGCCAGTATAGTGTCGGC is higher in PBM binding z-score: 1.17 for the first, 3.94 for the second.

First: CGAACGAGGGCATGAGTTGATGGCAAATGCCGAT
Second: TCTTGTAGATCAATAAAGGTTAAGAAAGTGCGCT
The PBM binding z-score of the first is lower: 1.34 for the first, 2.18 for the second.

Going from TCATATAGCTAATACAGGTGAAAGTCGGCATCTA to TCTATTAGTTGATTAGGGAAACCGAAACAGCGGA, the PBM binding z-score rises from 0.529 to 0.846.

Going from TCGAGTAGGTTACCAATGGGACATTCAGCTTTCT to CAAACTAGGTCACAGAGGTCAGAGTCCGTGCGTA, the PBM binding z-score rises from -0.0477 to 7.34.

Compared with GGAACGAGGGCATACGAGTTGATAGCATGGCGAT, ATATCTAGGTAAAGATAGTTCAGTGAATGCAAAT is lower in PBM binding z-score: 2.73 for the first, 0.986 for the second.

Going from GCTCGGAGGACAAGATCAGAGCTTTGTCCGTAGA to CAAACTAGGTCACCGGTAGGTCAAAGTCCGCATG, the PBM binding z-score rises from -0.806 to 4.75.

Going from CGTCCAAGGTCAAGGTCAGTGAGAGAGACTCGAA to CCTAGCAGGCCAAACTGGGTCACTCAAGGCTTGA, the PBM binding z-score falls from 4.84 to 0.616.

Going from TCTTGTAGATCACCAGGAGGTTAAGAAAGATCGA to CGAACTAGGTCAAGGACTGTGAATCTCCGCACGC, the PBM binding z-score rises from 0.799 to 1.17.

First: CCTTACGGGTTACGAGGTTATAGCACGACGAGCG
Second: CCGACTAGGTTATGGGGCATTCAGGCAACGGTGA
The PBM binding z-score of the first is higher: 2.36 for the first, -0.337 for the second.

Going from CAGCTTAGGTCAGGGCCAGTATAGGAGGAACGTT to GCTATTATTTGAAAGGGCAACCGAATGATTCTCG, the PBM binding z-score rises from 0.513 to 0.646.

First: AATACAGGGTCACTAGGCCAAAGTAGGTACGAAT
Second: TATACAGGGTCAAAGACCAGAGTACGAATGTCGA
The PBM binding z-score of the first is lower: 4.27 for the first, 4.43 for the second.
